Bioassay records as filed in PubChem.
TAR Tat displ: HIV-1 TAR-Tat binding disruption. 100,000 compounds, 0.6% hits. HIV-1 TAR RNA, Tat peptide displacement FRET; active compounds read high. z-score (no concentration beside the values). AID 1259389; active = z-score of 3 or more in at least 2 runs
CDC25B-CDK2 inh: human CDC25B-CDK2/CyclinA binding inhibition; HTRF CDC25B-CDK2/CyclinA binding, anti-His/anti-Flag; active compounds read high; z-score (test concentration not listed); 94,000 compounds, 0.72% hits; in the data active = z-score above about 3.2
A number is an active result; . = inactive; / = no result shown. Hits are enriched below; roughly 0.93% of the tested compounds scored in any of these assays.

SMILES	TAR Tat displ	CDC25B-CDK2 inh
Cc1ccc(S(=O)(=O)Nc2cc(Sc3nc4ccccc4[nH]3)c(O)c3ccccc23)cc1	/	18
CCN1/C(=C/C2=CC(=O)CC(C)(C)C2)Sc2ccccc21	.	.
CCN(CC)S(=O)(=O)c1ccc2c(c1)NC(=O)CN2C	.	/
CCCSCCCNC(=O)Cn1ncn2cccc2c1=O	.	.
O=C(O)c1cc(O)c(O)c(O)c1	6.76	/
O=C(c1ccccc1)N1c2ncnn2C2(CCCCC2)[C@@H]2CCCC[C@@H]21	.	.
Clc1ccc(-c2noc(-c3cccnc3NCC3CCCO3)n2)cc1 (stereo not given)	.	.
O=c1c(NCCc2ccc(Cl)cc2)c(-c2ccccc2)c1=O	5.97	/
N#Cc1nc(/C=C/c2ccc(F)cc2)oc1N1CCN(C(=O)c2ccccc2F)CC1	.	.
COc1ccc(C2CC(=O)N3CN(C)CSC3=C2C#N)c(OC)c1 (stereo not given)	.	5.17
O=C(NCCO)Nc1ccc2snnc2c1	.	11
O=C(Nc1ccc2snnc2c1)NC1CCCC1	.	.
COCCNC(=O)Nc1ccc2snnc2c1	.	7.78
O=C(O)c1cc(O)c2c(c1)[C@@H]([C@H]1c3cc(C(=O)O)cc(O)c3C(=O)c3c(O[C@H]4O[C@H](CO)[C@@H](O)[C@H](O)[C@H]4O)cccc31)c1cccc(O[C@H]3O[C@H](CO)[C@@H](O)[C@H](O)[C@H]3O)c1C2=O	22	/
O=C(c1cc2c(s1)-c1ccc(Cl)cc1S(=O)(=O)C2)N1CCN(C2CCCCC2)CC1	.	.
CCOc1ccc(-c2noc(CSc3nnc(-c4ccc(Cl)cc4)n3C)n2)cc1	.	.
CN(C)CCNc1cc(N2CCOCC2)c2noc3c2c1C(=O)c1ccccc1-3	.	.
COc1cc(C2Nc3cccc4cccc(c34)N2)ccc1OCc1ccccc1	.	.
COc1ccc(-c2nc(CSCc3csc(C)c3)c(C)o2)cc1OC	.	/
Cc1nc2sccn2c(=O)c1NC(=O)c1ccco1	.	/
Cn1c(C(=O)N2CCN(C(=O)c3ccco3)CC2)cc2c(=O)[nH]c3ccccc3c21	.	18.3
Cc1ccc(Nc2c(-c3ccc(O)cc3)nc3nc[nH]n23)cc1	.	.
Cc1ccc(-c2nnn(-c3cc(Cl)ccc3C)n2)cc1	.	.
CC1CCC(NS(=O)(=O)c2ccc3[nH]c(=O)ccc3c2)CC1 (stereo not given)	32	/
O=C(NCCN1CCN(c2ccccc2)CC1)Nc1ccc(F)cc1F	7.7	.
SMILES	TAR Tat displ	CDC25B-CDK2 inh
Cc1ccc2cc(-c3noc(-c4ccco4)n3)c(=O)[nH]c2c1	.	.
CC(C(=O)NCc1ccco1)n1sc2ccccc2c1=O (stereo not given)	3.64	.
CCSC1=N/C(=C\c2ccc(OC(C)=O)c(Br)c2)C(=O)S1	.	.
O=C(O)c1cnc[nH]1	/	3.86
CSc1ccc(CCNC(=O)Nc2ccc3snnc3c2)cc1	.	.
O=C(Nc1c(C(=O)N2CCOCC2)oc2ccccc12)C1CCCCC1	.	/
CCN1CCN(c2c(S(=O)(=O)c3ccc(Cl)cc3)cnc3ccc(F)cc23)CC1	.	.
Cc1ccccc1Cn1c(/C=C/c2ccco2)nc2ccccc21	.	3.55
CC1(C)CC(=O)C2=C(C1)Nc1ccccc1N(CC(=O)Nc1nccs1)C2c1ccco1 (stereo not given)	.	/
O=C(CSC1=Nc2ccccc2C2=NC(Cc3c[nH]c4ccccc34)C(=O)N12)NC1CCCCC1 (stereo not given)	.	/
O=C(O)Cn1nnc(-c2ccccc2)n1	.	.
CC(=O)c1ccc(NC(=S)NC(NC(=O)c2cccc(Cl)c2)C(Cl)(Cl)Cl)cc1 (stereo not given)	/	3.17
Cc1c(C(=O)Nc2ccc(F)cc2)sc2nc[nH]c(=O)c12	.	/
Cc1ccc(-c2ccccc2)n1-c1cccc2cccnc12	.	.
CCOC(=O)N1CCN(c2cc(NCC(=O)O)c3c4c(onc24)-c2ccccc2C3=O)CC1	.	3.2
CCCCOC(=O)c1c(N)n(-c2ccccc2OC)c2nc3ccccc3nc12	/	.
O=c1nc(/C=C/c2ccc(O)c(O)c2)oc2ccccc12	18.2	.
Cc1cc(C)c2c(=O)cc(C(=O)Nc3sc4c(c3C(=O)NCc3ccco3)CCC4)oc2c1	.	4.01
O=C(NCc1ccccc1)c1sc(=S)n2c1[nH]c(=O)c1ccccc12	8.4	/
CCCN(CCC)S(=O)(=O)c1ccc(-c2cc(C(=O)OCC)no2)s1	.	/
O=C(CSc1ccsc1[N+](=O)[O-])NC1CCCC1	.	.
Cc1ccc(S(=O)(=O)c2cnc3ccccc3c2N2CCC(C)CC2)cc1	.	.
O=C1OC/C(=C(/O)c2ccc(Br)cc2)C1=O	/	.
Oc1ccc(Cc2ccc(O)c3ncccc23)c2cccnc12	.	.
Cc1cc(C)n2c(SCc3ccc(Br)cc3)nnc2n1	.	.
CCc1nnc(NC(=O)Nc2ccc(OC)cc2)s1	/	.
